According to the supplement of paper PMC11417369:
± gives the standard deviation of the averaged measurements. In all, about 25,000 sequences were measured (“ln(normalized median fluorescence intensity)”: median about 7.9, highest 2% from about 11 on). The sample as a whole holds a higher share of the highest values than the screen did.

system: PfAP2-I AP2 domain 3 (GST-tagged); assay: gcPBM binding intensity (ln(normalized median fluorescence intensity)); higher = stronger DNA binding
Method in brief: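 Probes on an Agilent 4 × 180k array were primer-extended, double-stranded and 36 bp long, taken from intergenic genomic regions, with negative controls added. GST-tagged P. falciparum DNA-binding domains from E. coli, about 25 μg on average, were applied to the array for 1 h in 1× PBS containing 1% milk, 0.2 mg/ml BSA, 0.5% salmon testes DNA and 0.03% Triton X-100. Binding intensity, obtained after Alexa488 anti-GST antibody detection and a 488 nm scan, is the highest Masliner-normalised natural-log median intensity across replicate spots of either probe orientation.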

Row | Sequence | gcPBM binding intensity (ln)
1 | AAGAAAGACATTACGTGTACCAAACAACCTACCAAC [XGTACX_site4219] | 8.22 ± 0.25
2 | AAACAAAAAAGTAAGAAAAGGGATGATTGGATCCAA [CACACA_negctrl_site1230] | 7.35 ± 0.78
3 | TAAAGGAAATAAAAAACATGCAAATATGAAATATAT [TGCATGCA_site745] | 7.61 ± 1.1
4 | TAAACAAATAAATATTGTACATTTTTTCCTTTTAAT [XGTACX_site5594] | 7.38 ± 0.39
5 | TCGTTATCCATCTTCACACATATATATAGTAATATA [CACACA_site5492] | 8.27 ± 0.49
6 | TAAATATTTTTAGATGCATGCAATAATTACCCAAAG [TGCATGCA_site636] | 8.15 ± 0.78
7 | TCTTTTTTCATATTTTCACACATGTCTTTATATTTA [CACACA_site6025] | 8.28 ± 0.65
8 | AAAAAAAAAATTTAGGTGCATACAAATAAATTATAT [GTGCAC_site9521] | 10.2 ± 0.48
9 | ATAATTATATGGCTAGCACACAATAAATAATTATAT [CACACA_site3815] | 7.92 ± 0.42
10 | TCATATATATTATACACACACATATATAAATATATA [CACACA_site967] | 7.87 ± 0.54
11 | AATAAATAGAAAGAGGTGCTACATTATATTATTTAT | 8.73 ± 0.3
12 | ACATCATAAAATTTATGTACACATTTTTAATTATAC [XGTACX_site7759] | 8.19 ± 0.19
13 | GACAATTATATGTAGGTGCATATACAAATTTTTTAA | 10.4 ± 0.57
14 | TAGAATGTATGTAGTGCACACCTCTATAATATATTA [CACACA_site1873] | 11.3 ± 0.6
15 | GTGTAGTAAAATCGATGTACGTACAAATCAATTATT [XGTACX_site7662] | 8.06 ± 0.39
16 | TAATATAATATATGCACACAAATATGTATTTATGTG [CACACA_site5210] | 9.14 ± 0.014
17 | TATATTAACAAAATGGTGCAATAATTTCTATATTGT [GTGCAC_site9430] | 11.2 ± 0.54
18 | AAAATTAGATTATGCACACACACTTAAAAATAATAA [CACACA_site1975] | 9.97 ± 0.46
19 | AATATAAAAATGCACACACACAAAAAAAAAAAAAAA [CACACA_site6546] | 9.03 ± 0.16
20 | AATTTATTTTTAAAAAGTACATACTTAAGAAAACGA [XGTACX_site3660] | 8.12 ± 0.29
21 | AAAAAATATAATAATTGTACACATGCACACACAAAT [XGTACX_site1563] | 8.25 ± 0.48
22 | TATAATATATGTATATGTACTTATGTTGAGAAACAT [XGTACX_site2117] | 7.72 ± 0.59
23 | ATAAAAAAAAATATTTGTACACATATTTATATATTA [XGTACX_site8147] | 7.63 ± 0.36

Row | Sequence | gcPBM binding intensity (ln)
24 | ATATATTTATAATACACATGCAATGATATAATATAT [TGCATGCA_site20] | 8.43 ± 0.75
25 | AGTGTTTTTTATAAAGTGCAATATAAAAACAAAATG | 11.3 ± 0.75
26 | AAATATAAAGTGCACACACACAAAAAAAGAAAAAAA [CACACA_site6452] | 10.2 ± 0.36
27 | AAAGGGATGTTCATTCTTTTTTTTTTTTTTGTATAT [CACACA_negctrl_site511] | 7.16 ± 0.6
28 | AAATAATACATTCGTACTACACATATATATTAAATA [XGTACX_site7806] | 7.84 ± 0.41
29 | ATGTAGATATATATATGTACTAATTAGTAGTTTACG [XGTACX_site6275] | 8 ± 0.41
30 | TTTCTAGTTACAAGAGTGCATAATATATAAAAATAA [GTGCAC_site9874] | 10.9 ± 0.56
31 | TCCTTATATTTGCACACACACACAAGAAAATGAAAA [CACACA_site6613] | 10.3 ± 0.54
32 | GTATATAATATTAGTGCACACACAAAAATGTACTAA [CACACA_site8112] | 11.4 ± 0.55
33 | TTTATCAAAATAAATGCACACAAATTGCACATATCT [CACACA_site8281] | 10.31 ± 0.035
34 | ATGAAATATGCACAGTGTACTTTTATGAGGAACATA [XGTACX_site426] | 9.045 ± 0.064
35 | ATAAAATAAAGGAAAAATATTAAGTTTTAAGAAAAT [CACACA_negctrl_site1066] | 7.6 ± 0.76
36 | AATCTAATATAATGCACACATAAAAAAAAATCAAAC [CACACA_site3633] | 11.1 ± 0.94
37 | TAAAAATATTTTCATTGTACATATATATAAATATAT [XGTACX_site1123] | 7.59 ± 0.3
38 | GTAGACATTATAATGGTGCAAAAAAATTAACAAAAA [GTGCAC_site9891] | 10.9 ± 0.3
39 | TTCCAAGAAATAATAGTGCATTATTCATTTTAATAA | 11.5 ± 0.42
40 | ATACGTGGGCAAAAAGTGCATATAATCAAAAAAAAA [GTGCAC_site9961] | 10.4 ± 0.11
41 | ATATATATATCAACAACACACGATTAACTAAAAAAA [CACACA_site302] | 8.8 ± 0.19
42 | TTTGTTATATTTAATACACACATATTATAAACACAT [CACACA_site7703] | 8.07 ± 0.34
43 | TACAAACACCCATATACACACAAAAAAAAAATAAAA [CACACA_site5421] | 7.78 ± 0.31
44 | ATAACTTTTTAAAAGACACACATAAGAAAAACAAAA [CACACA_site723] | 8.08 ± 0.64
45 | ATATACACTTAATTTTTTATAAAAAAAAATTTATAT [CACACA_negctrl_site498] | 7.66 ± 0.43
